Our source for the outcome and AC50 values is PubChem BioAssay (EPA / NIEHS).

The nature of test [1]: CCTE_Mundy_HCI_Cortical_NOG_BPCount: CCTE's Neurite Outgrowth Assay in rat cortical cells for Branch Point Count, Mundy Lab (AID 2284237).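 On AC50: branch points counted about two days after chemical exposure.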 The procedure, abridged: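 Measured 50.33 h after dosing, this morphology endpoint uses rat primary cortical cultures labelled for betaIII-tubulin. Branch points are quantified by high-content imaging, with DMSO as negative control and baseline.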

Test [2] in a line: CCTE_Mundy_HCI_hNP1_Casp3_7: CCTE's Caspase-Glo 3/7 Assay in human neuroprogenitor cells for Apoptosis, Mundy Lab (AID 2284240). Summed up: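 Apoptosis is scored by activated caspase-3/7 luminescence in WA09-derived neural progenitor cells, measured 26.5 h after chemical dosing. Values represent gain of signal relative to DMSO vehicle.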
Test [3] in a line: CCTE_Mundy_HCI_Cortical_Synap_Neur_Matur_NeuronCount: CCTE's Synaptogenesis and Neurite Maturation Assay in rat cortical cells for Neuron Count, Mundy Lab (AID 2284242; active means hit-call score of the fitted dose curve at least 0.9, where 1 is the maximum;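 on AC50: hits reduce neuron count versus DMSO baseline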). The procedure, abridged:
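Measured at DIV 12: fluorescently labelled neurons (Hoechst nuclei, MAP2) in rat primary cortical cultures, counted by high-content imaging. AraC suppressed glia from DIV 5; DMSO served as negative control.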

Test [4] in a line: TAMU_HCS_1.5hr_SingleDonor1434_Cytotoxicity: Cytotoxicity Assessment using High-content Screening (HCS) Fluorescent Imaging for the Texas A&M University (TAMU) 1.5-hr Human Induced Pluripotent Stem Cell (iPSC)-derived Cardiotoxicity Assay (AID 2284234; active means hit-call score of the fitted dose curve at least 0.9, where 1 is the maximum). The procedure, abridged: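 Nuclear counts from Hoechst 33342 imaging define cytotoxicity here, with EC10 (10% cell-count loss relative to DMSO) as point of departure. iPSC cardiomyocytes received 0.2-100 uM test chemical in 0.5% DMSO for 1.5 h at 37 C.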

The nature of test [5]: TAMU_PeakParms_SingleDonor1434_QT: Texas A&M University (TAMU) 1.5-hr Human Induced Pluripotent Stem Cell (iPSC)-derived Cardiomyocytes Calcium (Ca+2) Flux Assay for Cardiotoxicity: QT (decay-rise ratio) (AID 2284235; active means hit-call score of the fitted dose curve at least 0.9, where 1 is the maximum). Summed up:
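Decay/rise ratio of calcium-flux fluorescence scored after 90 min exposure (37C) of donor 1434 iPSC cardiomyocytes to 0.2–100 uM (0.5% DMSO). Beat-cessation and severe-notch points removed; POD is EC05, a 5% rise over DMSO.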

The nature of test [6]: UKN2_HCS_IMR90_cell_viability: Viability Assessment in the University of Konstanz (UKN) Leist Lab Neural Crest Cell Migration Assay in human induced IMR90 Pluripotent Stem Cells (UKN2) (AID 2284233).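 Further: cells exposed to compound for 24 h after a 24 h migration phase.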 Summed up: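 After calcein-AM/Hoechst staining, viability is quantified by high-content fluorescence imaging, relative to DMSO, in iPSC (IMR90)-derived neural crest cells. Exposure lasts 24 h, starting after a 24 h migration period on PLO/laminin/fibronectin coating.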

Test [7] in a line: CCTE_Mundy_HCI_Cortical_NOG_NeuronCount: CCTE's Neurite Outgrowth Assay in rat cortical cells for Neuron Count, Mundy Lab (AID 2284236; active means hit-call score of the fitted dose curve at least 0.9, where 1 is the maximum;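 further: neurons counted by imaging betaIII-tubulin and Hoechst stained cortical cells; cells exposed to compound for about 48 hours before fixation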). Summed up: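 Read-out: neuron number by high-content imaging of betaIII-tubulin (Alexa Fluor-488) and Hoechst-labelled rat primary cortical cells.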
Read-out in test [8]: Collagen I, COL1A1 (gene 1277)
Nature of the test: BSK_MyoF_CollagenI: BioMAP Diversity Plus: MyoF Assay for Collagen I Biomarker Activity (AID 2284238). The conditions noted are these: primary human lung fibroblasts. Summed up:
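Collagen I levels measured by ELISA on human lung fibroblast cultures 24 h post-dosing, with curve fitting in the positive direction relative to DMSO; SRB staining of parallel wells marked cytotoxicity.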

Read-out in test [9]: Collagen III, COL3A1 (gene 1281)
The experiment in a line: BSK_MyoF_CollagenIII: BioMAP Diversity Plus: MyoF Assay for Collagen III Biomarker Activity (AID 2284239). The conditions noted are these: primary human lung fibroblasts. Summed up:
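Collagen III biomarker quantified by ELISA in human lung fibroblast cultures 24 h after dosing. Activity fitted in the positive direction against DMSO as baseline.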

Read-out in test [10]: Interleukin 17F (IL17F), IL17F (gene 112744)
The experiment in a line: BSK_BT_xIL17F: BioMAP Diversity Plus: BT Assay for Interleukin 17F (IL17F) Biomarker Activity (AID 2284243). The conditions noted are these: primary human B cells with PBMC. The procedure, abridged:
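Human B cells co-cultured with PBMC; secreted IL-17F quantified by LumineX xMAP 24 hours after chemical dosing. Activity fitted in the positive direction against DMSO negative control as baseline.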

Where “and” joins values, the source holds several entries; their conditions need not be identical. Identical values can stand only once. Records with an inconclusive call do not appear. Calls of active or inactive are those of the source. How the source made its calls, unless noted: active means hit-call score of the fitted dose curve at least 0.9, where 1 is the maximum; inactive means score below 0.9.

`OCCOCCO`: the call in test [1], in [2] and in test [3] was inactive.
Turning to `Clc1ccc(C(c2ccc(Cl)cc2)C(Cl)(Cl)Cl)cc1`, the AC50 – broadly, the concentration at which the activity in the assay is half-maximal – in [4] was 50 µM (active). The result in [5] was inactive.
For the compound `Nc1cc(Cl)cc(C(=O)O)c1Cl`, the call in test [1], in [2] and in [3] was inactive.
`O=P(OCCCl)(OCCCl)OCCCl`: the compound was called inactive in [4].
On to `CC(C)COC(=O)c1ccccc1C(=O)OCC(C)C`, for which the compound was called inactive in [6], in test [7], in test [1] and in test [2]. Further, in test [3], the AC50 was 80.3 µM (active).
For `c1ccc(N=Nc2ccccc2)cc1`, the compound was called inactive in test [4].
As for `ClC1=C(Cl)[C@]2(Cl)[C@H]3[C@H]([C@@H]4C=C[C@H]3C4)[C@@]1(Cl)C2(Cl)Cl`, in test [4], the AC50 is 83 µM (active). In addition, the outcome in test [5] was inactive.
With `CCC[CH2][Sn]([Cl])([CH2]CCC)[CH2]CCC`, the AC50 in test [6] is 0.344 µM (active); in [7], 0.079 µM (active); in [1], 0.0886 µM (active); in test [2] it was 4.18 µM (active); in [3] it was 0.0308 µM (active).
As for `[O-][Cl+]O`, the compound was classed as inactive in [7], in test [1], in test [2] and in [3].
In the case of `CC(C)(C)C(O)(CCc1ccc(Cl)cc1)Cn1cncn1` (stereo unspecified), the result in [4] and in test [3] was inactive. The AC50 in [5] was 18.2 µM (active); in [1], 0.162 µM (active); in test [2] it was 9.92 µM (active).
Regarding `ClC1=C(Cl)C2(Cl)C3C(Cl)C=CC3C1(Cl)C2(Cl)Cl` (stereo unspecified), the AC50 in [4] was 50 µM (active); in [7], 26.5 µM (active); in test [1] it was 12.2 µM (active); in test [2], 90.2 µM (active); in test [3] it was 11.5 µM (active). The result in test [5] was inactive.
For the compound `C1=Cc2cccc3cccc1c23`, the call in test [4] and in test [5] was inactive.
As for `CN(C)[C@@H]1C(=O)C(C(N)=O)=C(O)[C@@]2(O)C(=O)C3=C(O)c4c(O)cccc4[C@@](C)(O)[C@H]3C[C@@H]12`, the result in test [7], in test [1] and in [2] was inactive.
With `CNC(=O)Oc1cccc2c1OC(C)(C)C2`, the result in test [6], in [7], in test [1], in test [2] and in [3] was inactive.
As to `COP(=S)(OC)SCN1C(=O)c2ccccc2C1=O`, the result in test [6], in test [7], in test [1], in test [2] and in [3] was inactive.
With `CCNS(=O)(=O)C(F)(F)C(F)(F)C(F)(F)C(F)(F)C(F)(F)C(F)(F)C(F)(F)C(F)(F)F`, the half-maximal activity concentration (AC50) was 50.6 µM (active) and 44.6 µM (active) in [8]; 44.1 µM (active) and 45 µM (active) in [9]; 21.4 µM (active) and 37.4 µM (active) in test [10].
`COC(=O)Nc1nc2ccccc2[nH]1`: the result in test [6], in [7] and in test [3] was inactive. Also, the figures for the AC50 in test [1] and in test [2] were 3.98 µM (active) and 6.5 µM (active), respectively.
On to `CCCCCCCCn1sccc1=O`, for which the AC50 in test [4] was 7.87 µM (active).
Consider `CCCCOC(=O)c1ccccc1C(=O)OCc1ccccc1`, for which the outcome in [6], in test [7], in test [1] and in test [2] was inactive. Further, the AC50 in test [3] was 50.5 µM (active).
